This is a sample that favours compounds with a hit; in the whole collection about 18% have one here.
HepG2 tox: kills HepG2 cells in TGF-b inhibitor counter-screen; actives 0.76% (n = 410,000); HepG2 CAGA-GFP viability, ATP luminescence, 18 h; Potency, µM (top dose mostly 46.1 µM), for inactives: at the highest dose activity change, negative = cytotoxicity, actives largely listed as cytotoxic; AID 588856; note: potency is the fitted concentration of half-maximal effect
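CellTiter-Glo luminescence gave cytotoxicity after 18 hours at 37 degrees C. The cells were HepG2 CAGA-GFP in 1% FBS DMEM, stimulated with 500 pg/mL TGF-beta after compound addition. %Activity was normalised to no-cell wells (complete cell-killing) and DMSO (no toxicity), and curves were fitted and classified.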
DT40 TDP1 no CPT: qHTS for Inhibitors of human tyrosyl-DNA phosphodiesterase 1 (TDP1): qHTS in cells in absence of CPT; DT40 Tdp1-/- hTDP1 cells, no CPT, ATP luminescence, 48 h; AID 686978, 2013; Potency, µM (highest dose often 46.2 µM), inactives show at the top dose activity change, negative = growth inhibition, actives largely listed as inhibitors; actives 15% (n = 420,000); note: potency is the fitted concentration of half-maximal effect; % is set by controls: 0 for no effect and ±100 for the full control effect; nearly all actives have a fitted effect of over 55% in size
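Cells were dispensed at 400 per well, compounds added by pin tool, plates incubated ≥48 hr at 37 °C, then CellTiter-Glo added for 30 min at room temperature before luminescence reading. Line: DT40 Tdp1-/- complemented with hTDP1; camptothecin omitted.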
DT40 TDP1 CPT: DT40-hTDP1 cell growth loss with CPT; actives 12% (n = 420,000); AID 686979; Potency, µM (series often up to 46.2 µM), for the others: top-dose activity change, negative = growth inhibition, actives largely listed as inhibitors; chicken DT40 Tdp1-/-;hTDP1 cells + 20 nM CPT, ATP luminescence, 48 h; note: potency is the fitted concentration of half-maximal effect; % is set by controls: 0 for no effect and ±100 for the full control effect; nearly all actives have a fitted effect of over 55% in size
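Cell growth measured by CellTiter-Glo luminescence after a minimum 48 h, 37 C compound exposure with 20 nM CPT in Tdp1-knockout DT40 cells stably expressing hTDP1, seeded 400/well; qHTS titration format.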
TDP1 inh: inhibitors of human tyrosyl-DNA phosphodiesterase TDP1 | Potency, µM (top dose mostly 130 µM), for the others: at the highest dose activity change, negative = inhibition, most hits filed as inhibitors | Q9NUW8 | recombinant TDP1, AlphaScreen DNA substrate cleavage | actives 0.28% (n = 350,000); note: potency is the fitted concentration of half-maximal effect; % is set by controls: 0 for no effect and ±100 for the full control effect; nearly all actives have a fitted effect of over 40% in size
Target sequence (Q9NUW8 whole entry, looked up): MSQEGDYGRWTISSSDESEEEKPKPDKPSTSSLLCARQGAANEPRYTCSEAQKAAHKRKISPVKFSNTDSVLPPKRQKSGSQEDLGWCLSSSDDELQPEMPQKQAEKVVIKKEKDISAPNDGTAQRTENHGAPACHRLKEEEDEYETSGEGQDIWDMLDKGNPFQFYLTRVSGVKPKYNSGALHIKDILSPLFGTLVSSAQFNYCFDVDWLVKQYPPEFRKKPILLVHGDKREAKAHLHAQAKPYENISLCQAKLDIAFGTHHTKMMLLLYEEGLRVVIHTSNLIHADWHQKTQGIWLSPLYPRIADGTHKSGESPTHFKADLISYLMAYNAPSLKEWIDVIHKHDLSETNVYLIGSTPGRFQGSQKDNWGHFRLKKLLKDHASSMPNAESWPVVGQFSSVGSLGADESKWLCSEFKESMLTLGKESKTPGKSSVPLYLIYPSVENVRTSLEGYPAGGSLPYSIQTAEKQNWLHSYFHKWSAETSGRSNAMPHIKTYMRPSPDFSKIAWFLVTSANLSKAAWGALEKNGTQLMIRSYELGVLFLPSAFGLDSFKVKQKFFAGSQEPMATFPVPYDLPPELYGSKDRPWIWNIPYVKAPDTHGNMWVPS
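Signal: AlphaScreen proximity between streptavidin donor and anti-FITC acceptor beads on intact substrate. Reaction: Tdp1 1 nM, substrate 15 nM final, 5 min RT after 15 min compound preincubation.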
IL1B secr inh: blocks inflammasome-driven IL-1 beta release | THP-1 LPS/ATP IL-1B secretion, AlphaLISA, 16 h; active compounds read low | activity change, % at 57.5 µM | actives 4.7% (n = 360,000); in the data active = activity change below about -50%; inconclusive = mostly about -30% to -49%; note: % is set by controls: 0 for no effect and ±100 for the full control effect
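THP-1 cells pretreated 1 hr with compounds (up to 57.5 uM final), then stimulated with LPS (250 ng/mL final) plus ATP (1.25 mM final); secreted IL-1B measured by AlphaLISA after 16 hr, decreased signal indicating inhibition.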
TGFb SMAD3 inh: TGF-b pathway inhibition. Potency, µM (highest dose often 46.1 µM), without a hit: top-dose activity, negative = inhibition, actives largely listed as inhibitors. HepG2 CAGA-GFP TGF-b/SMAD3 reporter, GFP fluorescence, 18 h; TGF-beta stimulated, 500 pg/mL final. actives 1.2% (n = 410,000); note: potency is the fitted concentration of half-maximal effect; % is set by controls: 0 for no effect and ±100 for the full control effect; nearly all actives have a fitted effect of over 65% in size
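Using HEPG2 CAGA-GFP reporter cells at 1000 cells/well, we pinned test compounds, stimulated with recombinant TGF-beta (500 pg/mL final) and measured total well GFP after 18 h.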
Starred values were filed as active, the others as inactive; ? = inconclusive; . = no result shown; [ ] = dose if it differs, or a comment. Unless noted, calls come from the whole dose curve; as a rule, active = well fitted curve in the direction sought with a large enough effect; inconclusive = small, poorly fitted or top-dose-only effect, or another doubt; inactive = no such curve, though single readings can be large; an effect the other way counts as inactive or inconclusive.

SMILES	HepG2 tox	DT40 TDP1 no CPT	DT40 TDP1 CPT	TDP1 inh	IL1B secr inh	TGFb SMAD3 inh
COc1ccc(Cc2nc3ccc(C(=O)NCc4ncc(C)[nH]4)cc3o2)cc1OC	9%	12%	-25%	2%	0	7%
CCNC(=S)N1CCC(C(=O)c2ccc(F)cc2)CC1	-25%	-10%	?	.	-24	-6%
COCCn1c(CN(C)Cc2ccccc2)nc2c1c(=O)n(C)c(=O)n2C	-6%	?	?	0%	46	-18%
CC(c1ccco1)N(C(=O)c1ccc(Cl)c([N+](=O)[O-])c1)c1ccccn1 (stereo not given)	4%	21µM*	21µM*	10%	-14	-12%
CCOC(=O)Cn1nc(-c2ccccc2)c2cnc3ccc(OCC)cc3c21	-6%	21µM*	13µM*	9%	.	0%
CN(C)CCCN(C(=O)c1ccc(S(=O)(=O)N(C)C2CCCCC2)cc1)c1nc2ccc(F)cc2s1	-47%	?	16µM*	6%	-98*	?
C=C1C(=O)OC2C1CC/C(C)=C/CCC1(C)OC21 (stereo not given)	.	2.9µM*	2.3µM*	5%[56.1 µM]	.	.
N/C(CCN1CCCCC1)=N/O	6%	1%	-7%	4%	5	-15%
O=C(c1ccc(-c2ccccc2)cc1)N1CCN(c2ccccc2F)CC1	-35%	1%	-11%	.	-10	?
COc1ccc(-c2cnc(C)o2)cc1S(=O)(=O)Nc1ccc(NC(C)=O)cc1	1%	-6%	-3%	1%	.	-1%
COc1cc(SC)ccc1C(=O)N1CCN(c2ccccc2)CC1	-6%	?	-9%	0%	-80*	-14%
Fc1cc(Cl)cc2ccc(-c3ccccc3)nc12	-85%	-10%	1%	.	0	?
COc1ccc(S(=O)(=O)c2c(Nc3ccccc3F)sc(C(=O)c3cccc(OC)c3)c2N)cc1	-17%	6.5µM*	5.2µM*	5%	.	-6%
CS(=O)(=O)c1ccc([C@@H](O)[C@@H](CO)NC(=O)C(Cl)Cl)cc1	-14%	3.7µM*	5.8µM*	.	-1	5%
Cc1ccc(C)c(OCC(=O)Nc2ccc3c(c2)OCO3)c1C	-14%	18µM*	?	1%	5	-2%
Cc1cc(C)c2c(=O)n3c(nc2c1)C(Cc1ccccc1)NC(=O)c1cc2ccccc2cc1-3 (stereo not given)	-8%	?	?	.	35	-5%
CCN(CC(=O)NC(C)C)C(=O)c1ccc(S(=O)(=O)N(C)c2ccccc2OC)cc1	-59%	15µM*	?	11%	11	3%
C[C@@H](CN1c2ccccc2Sc2ccccc21)N(C)C	.	.	.	15%[21 µM]	.	.
O=c1c2ccccc2nc(N2CCN(c3cccc(Cl)c3)CC2)n1-c1ccccc1	-47%	2.9µM*	3.7µM*	-2%	.	7.1µM*
Cc1csc(NC(=O)c2ccccc2O)n1	-20%	-26%	-15%	7%	49	5%
COc1cccc(OC)c1C(=O)Nc1nc2c(s1)CCc1ccccc1-2	-18%	-15%	0%	5%[12.3 µM]	.	-21%
COc1ccc(CCNC(=O)COc2ccc(C)nc2[N+](=O)[O-])cc1OC	-2%	-27%	-5%	6%	16	9%
Cc1ccc2c(C(=O)CN3CCCCC3CCO)c(C)[nH]c2c1 (stereo not given)	-21%	?	?	3%	-2	?
COc1ccccc1CCN1CCCC(CN(C)C(=O)c2ccoc2)C1 (stereo not given)	-8%	0%	-30%	1%	6	-4%
CCOc1cc(/C=C2\SC(=NC)N(C)C2=O)c(Br)cc1OC(C)=O	-4%	21µM*	?	2%	15	4%
SMILES	HepG2 tox	DT40 TDP1 no CPT	DT40 TDP1 CPT	TDP1 inh	IL1B secr inh	TGFb SMAD3 inh
Cc1ccccc1/C=N/NC(=O)Cc1ccc(Cl)cc1	-3%	-28%	0%	5%	0	-6%
CCCn1nc(NC(=O)c2ccco2)c2cc3ccccc3nc21	-6%	15µM*	23µM*	0%	-4	-13%
Cc1ccc(O)c(CNc2cnc3ccccc3c2)c1	-12%	?	-20%	.	-88*	-19%
CCCCN1C(=O)C(CC(=O)NC(c2ccccc2)c2ccccc2)CC(C(=O)N(C)C)=C1C (stereo not given)	-1%	4%	-10%	.	21	1%
COc1ccc(CNC(=O)CN(C)c2nn3c(=O)cc(C)nc3s2)cc1	5%	-1%	-10%	5%	.	-3%
CCCOc1ccc(C(=O)NCC(c2cccs2)N(C)C)cc1OC (stereo not given)	1%	-11%	?	-6%	-1	0%
COc1ccc(-c2nc(-c3ccccn3)ncc2S(C)(=O)=O)cc1	15%	-1%	5%	6%	-13	-8%
C[C@H](NC(=O)Cc1cc(F)cc(F)c1)C(=O)N[C@@H](C(=O)OC(C)(C)C)c1ccccc1	.	.	.	4%	.	.
O=C(COc1ccc(Cl)cc1Cl)NC(=O)N1CCCCC1	5%	-13%	9%	-2%	0	2%
CN(C)c1nc(-c2ccccc2)c2cnn(Cc3ccccc3)c2n1	-32%	-15%	?	16µM*	-4	-14%
CC(=O)Nc1cccc(NC(=O)C(=O)NCC(c2ccco2)N2CCc3ccccc3C2)c1 (stereo not given)	5%	23µM*	16µM*	.	11	1%
C[C@@H]1CCC(=O)N(CC[C@H](Sc2ccc(Br)cc2)c2ccccc2)CC1	-92%	20µM*	18µM*	-7%	-71*	?
Cc1ccc(-n2ncc(C(=O)NC3CCCCC3)c2C2CCN(C(=O)OC(C)(C)C)CC2)cc1	-30%	23µM*	?	2%	.	0%
CCCn1nnc(NC(=S)NC(=O)c2ccccc2OC)n1	-8%	18µM*	?	1%	-5	?
COc1ccc(-n2c(C)c3c(C)nnc(C)c3c2C)cc1OC	-13%	15µM*	16µM*	.	23	5%

Compound activity as filed in PubChem BioAssay.
